This note sets out measurements from PubChem BioAssay (Tox21).

The target of test [1] is Aryl hydrocarbon receptor (Homo sapiens) (UniProt P35869). As to the kind of experiment: qHTS assay to identify small molecule that activate the aryl hydrocarbon receptor (AhR) signaling pathway (AID 743085). Note: nearly all actives have a fitted effect of over 15% in size. Note: potency is the fitted concentration of half-maximal effect. Summed up: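 Luminescence (ONE-Glo) from a dioxin-responsive-element luciferase reporter in HG2L7.5c1 HepG2 cells after 24 hr compound exposure at 37C; viability measured by CellTiter-Fluor fluorescence beforehand.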
Chain of Aryl hydrocarbon receptor (Homo sapiens) (P35869 whole entry, looked up): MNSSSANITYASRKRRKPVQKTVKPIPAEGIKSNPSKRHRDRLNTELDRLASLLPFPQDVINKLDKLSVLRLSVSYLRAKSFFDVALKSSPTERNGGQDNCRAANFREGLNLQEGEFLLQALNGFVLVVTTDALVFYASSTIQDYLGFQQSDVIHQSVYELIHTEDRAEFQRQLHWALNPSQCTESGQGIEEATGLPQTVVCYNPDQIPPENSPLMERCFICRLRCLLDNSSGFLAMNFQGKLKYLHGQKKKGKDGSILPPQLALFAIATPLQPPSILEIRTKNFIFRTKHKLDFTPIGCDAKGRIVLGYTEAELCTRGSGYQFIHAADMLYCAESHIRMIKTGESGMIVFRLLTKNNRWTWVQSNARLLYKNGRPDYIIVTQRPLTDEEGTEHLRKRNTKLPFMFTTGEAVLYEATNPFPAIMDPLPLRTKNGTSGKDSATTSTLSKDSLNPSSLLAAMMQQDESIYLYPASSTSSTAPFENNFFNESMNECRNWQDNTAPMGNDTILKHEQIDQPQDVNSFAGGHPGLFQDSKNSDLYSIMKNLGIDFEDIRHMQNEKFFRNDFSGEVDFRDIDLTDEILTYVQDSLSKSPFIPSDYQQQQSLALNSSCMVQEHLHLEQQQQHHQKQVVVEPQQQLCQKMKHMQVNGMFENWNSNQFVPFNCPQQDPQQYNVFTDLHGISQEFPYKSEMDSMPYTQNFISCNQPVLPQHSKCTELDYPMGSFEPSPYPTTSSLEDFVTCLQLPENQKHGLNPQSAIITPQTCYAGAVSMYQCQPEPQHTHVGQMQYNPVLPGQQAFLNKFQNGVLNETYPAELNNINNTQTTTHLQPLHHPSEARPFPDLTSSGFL

Test [2] can be described thus: qHTS assay for small molecules that induce genotoxicity in human embryonic kidney cells expressing luciferase-tagged ATAD5 (AID 651632). Note: nearly all actives have a fitted effect of over 15% in size. Note: potency is the fitted concentration of half-maximal effect. The essentials: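 Concentration-response screen for ATAD5 upregulation in HEK293T luciferase reporter cells; 16 hr treatment at 37C, then luminescence after 30 min with Amplite at room temperature.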
The nature of test [3]: qHTS assay for small molecule agonists of the p53 signaling pathway - cell viability (AID 651633; calls by dose curve; note: nearly all actives have a fitted effect of over 30% in size; note: potency is the fitted concentration of half-maximal effect). The essentials: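 p53RE-bla cells, seeded at 4,000 per well and rested 5 h at 37 C/5% CO2, received compounds in DMSO for 16 h at 37 C. CellTiter-Glo was then added, and luminescence was read after 30 min at room temperature to gauge cytotoxicity.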
Test [4] is described as follows: qHTS assay to test for compound auto fluorescence at 535 nm (green) in HepG2 cells (AID 720675).
Test [5] can be described thus: qHTS assay to test for compound auto fluorescence at 460 nm (blue) in HEK293 cells (AID 720678). The essentials: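 HEK293 cells (2,000/well, medium with 10% dialyzed FBS) attached 4-5 hr, then exposed to compound overnight at 37C, 5% CO2. Blue fluorescence read at 405/460 nm, with triamterene as reference fluorophore.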
Test [6] can be described thus: qHTS assay to test for compound auto fluorescence at 590 nm (red) in HEK293 cells (AID 720679). The essentials:
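HEK293 cells (2,000/well, 10% dialyzed FBS) attached 4-5 hr, then dosed with compound or DMSO and incubated overnight at 37C, 5% CO2. Red fluorescence read at 540/590 nm, Rose Bengal sodium as reference fluorophore.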

Test [7] in a line: qHTS assay to test for compound auto fluorescence at 460 nm (blue) in HEK293 cell free culture (AID 720681). Summed up: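 Test compounds were pinned into cell-free culture medium (DMEM with 10% FBS) and fluorescence was read directly at Ex/Em 405/460 nm. Signals were expressed as fluorescence equivalents of triamterene, with DMSO vehicle as control.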
Test [8] in a line: qHTS assay to test for compound auto fluorescence at 590 nm (red) in HepG2 cell free culture (AID 720684). The essentials: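 Readout: intrinsic compound fluorescence at 590 nm emission after 540 nm excitation, scaled to Rose Bengal sodium. Matrix was cell-free MEM with 10% FBS; DMSO vehicle wells served as control.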
Test [9] is described as follows: qHTS assay to test for compound auto fluorescence at 460 nm (blue) in HepG2 cell free culture (AID 720685). The essentials: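 Cell-free plates of MEM plus 10% FBS received 23 nL compound or DMSO vehicle; blue-channel (405/460 nm) intensity scored against triamterene as reference fluorophore.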
Test [10] in a line: qHTS assay to test for compound auto fluorescence at 535 nm (green) in HepG2 cell free culture (AID 720686).
Test [11] can be described thus: qHTS assay to test for compound auto fluorescence at 460 nm (blue) in HepG2 cells (AID 720687). Summed up: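 Cells (2,000/well in MEM with 10% FBS) attached overnight at 37 C, then were exposed to compound or DMSO for 1 hr at 37 C, 5% CO2. Fluorescence read at Ex/Em 405/460 nm, expressed as triamterene-equivalent signal.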
A short description of test [12]: qHTS assay for identifying genotoxic compounds that show differential cytotoxicity against isogenic chicken DT40 cell lines with known DNA damage response pathways - Rad54/Ku70 mutant cell line (AID 743015). Note: nearly all actives have a fitted effect of over 60% in size. Note: potency is the fitted concentration of half-maximal effect.
The nature of test [13]: qHTS assay to identify small molecule antagonists of the androgen receptor (AR) signaling pathway - cell viability counter screen (AID 743033; note: nearly all actives have a fitted effect of over 45% in size; note: potency is the fitted concentration of half-maximal effect).
Test [14] can be described thus: qHTS assay to identify small molecule antagonists of the androgen receptor (AR) signaling pathway using the MDA cell line - cell viability counter screen (AID 743041; note: nearly all actives have a fitted effect of over 45% in size; note: potency is the fitted concentration of half-maximal effect). The essentials: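 qHTS viability read-out; MDA-kb2 AR-luc; R1881-stimulated; 16 h exposure at 37C, 0% CO2; CellTiter-Fluor, 30 min; fluorescence intensity.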
Test [15] is described as follows: qHTS assay to identify small molecule antagonists of the estrogen receptor alpha (ER-alpha) signaling pathway - cell viability counter screen (AID 743074; calls by dose curve;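 note: HEK293 cells carrying ER-alpha-UAS-bla reporter stimulated with 17beta-estradiol; nearly all actives have a fitted effect of over 45% in size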; note: potency is the fitted concentration of half-maximal effect).
For test [16], the target named is Aromatase (Homo sapiens) (UniProt P11511). As to the kind of experiment: qHTS assay to identify aromatase inhibitors (AID 743083). Note: nearly all actives have a fitted effect of over 55% in size. Note: potency is the fitted concentration of half-maximal effect.
Chain of Aromatase (Homo sapiens) (P11511 whole entry, looked up): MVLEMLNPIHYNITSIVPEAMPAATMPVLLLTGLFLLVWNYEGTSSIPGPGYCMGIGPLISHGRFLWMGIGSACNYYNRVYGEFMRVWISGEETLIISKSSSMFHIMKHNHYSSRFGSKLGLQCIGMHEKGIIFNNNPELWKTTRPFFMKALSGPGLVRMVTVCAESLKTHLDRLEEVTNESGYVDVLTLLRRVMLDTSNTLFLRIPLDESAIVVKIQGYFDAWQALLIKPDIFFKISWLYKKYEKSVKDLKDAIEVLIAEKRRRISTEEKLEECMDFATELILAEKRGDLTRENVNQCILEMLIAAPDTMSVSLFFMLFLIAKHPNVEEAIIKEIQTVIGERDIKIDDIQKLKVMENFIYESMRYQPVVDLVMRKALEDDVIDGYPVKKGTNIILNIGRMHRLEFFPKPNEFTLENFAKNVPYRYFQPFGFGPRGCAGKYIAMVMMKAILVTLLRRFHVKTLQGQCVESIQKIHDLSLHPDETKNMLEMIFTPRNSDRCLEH
Test [17] can be described thus: qHTS assay to identify aromatase inhibitors - cell viability counter screen (AID 743084).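 Note: cells stimulated with testosterone during compound exposure; nearly all actives have a fitted effect of over 55% in size.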 Note: potency is the fitted concentration of half-maximal effect.
The nature of test [18]: qHTS assay for small molecule disruptors of the mitochondrial membrane potential - cell viability (AID 720634; calls by dose curve; note: nearly all actives have a fitted effect of over 20% in size; note: potency is the fitted concentration of half-maximal effect). The essentials:
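In this qHTS format, HepG2 cells plated overnight were pinned with compound, incubated 1 hr, and assayed for ATP luminescence with CellTiter-Glo after m-MPI dye addition.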

Test [19] is described as follows: qHTS assay to test for compound auto fluorescence at 535 nm (green) in HEK293 cell free culture (AID 720682). The essentials: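 Compounds were pin-transferred into cell-free DMEM with 10% FBS, and green fluorescence was read at excitation 485 nm and emission 535 nm. Intensities were expressed as fluorescein-equivalent values.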
Test [20] can be described thus: qHTS assay for identifying genotoxic compounds that show differential cytotoxicity against isogenic chicken DT40 cell lines with known DNA damage response pathways - wild type cell line (AID 743012). Note: nearly all actives have a fitted effect of over 60% in size. Note: potency is the fitted concentration of half-maximal effect. The essentials: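 Endpoint: CellTiter-Glo luminescence, 30 min RT. Cells: wild type DT40, 300/well. Exposure: compounds in DMSO, 40 h, 37 C/5% CO2, after ~0.5 h pre-incubation.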

The structures appear in SMILES notation. Records with an inconclusive call do not appear. The source made the active and inactive calls. Unless noted, calls come from the whole dose curve; as a rule, active = well fitted curve in the direction sought with a large enough effect in the repeat runs; inconclusive = weak or mixed curves; inactive = no such curve, though single readings can be large; an effect the other way counts as inactive or inconclusive.

For the compound `C=CCOc1c(Br)cc(C(C)(C)c2cc(Br)c(OCC=C)c(Br)c2)cc1Br`, the Potency result in test [1] was “inactive”.

On to `CCC(C)(S(=O)(=O)CC)S(=O)(=O)CC`, for which the Potency entry in test [2], in test [3], in test [4], in [5], in test [7] and in test [9] was “inactive” in each case. Also, the Potency result in test [10], in test [11], in test [12], in test [13], in test [14] and in test [15] was “inactive” each time. Also, the Potency entry in test [16], in test [17] and in test [1] was “inactive” throughout. The result in [6] and in [8] was inactive.

In the case of `Fc1c(F)c(F)c(Br)c(F)c1F`, the Potency entry in test [16] and in test [1] was “inactive” in each case.

Take `COc1cc([C@@H]2c3cc4c(cc3[C@H](O)[C@H]3COC(=O)[C@H]23)OCO4)cc(OC)c1OC`: the Potency entry in test [16] was “inactive”.

With `Cc1c(N)cccc1N`, the Potency entry in test [16] is “inactive”. Besides, in test [1], the Potency is 27.9 µM (active).

On to `C[N+](C)(C)CCCCCCCCCC[N+](C)(C)C`, for which the Potency result in [16] and in test [1] was “inactive” throughout.

On to `COC(=O)[C@]12CCC(C)(C)C[C@H]1[C@H]1C(=O)C=C3[C@@]4(C)C=C(C#N)C(=O)C(C)(C)[C@@H]4CC[C@@]3(C)[C@]1(C)CC2`, for which the Potency in [3] is 1.33 µM (active); in test [13], 4.25 µM (active); in test [14] it was 6.68 µM (active); in test [15], 3.38 µM (active). For the same compound, the Potency result in test [18], in test [4], in test [5], in [7], in test [19] and in test [9] was “inactive” each time. In addition, the Potency entry in test [10], in test [11] and in test [1] was “inactive” throughout. Moreover, the compound was called inactive in test [6] and in test [8].

For `C[C@]12C=CC(=O)C=C1CC[C@@H]1[C@@H]2CC[C@]2(C)OC(=O)CC[C@@H]12`, the Potency entry in test [2], in test [3], in test [18], in test [4], in [5] and in [7] was “inactive” each time. Besides, the Potency result in test [9], in test [10], in test [11], in test [20], in [12] and in [13] was “inactive” each time. Also, the Potency result in test [14], in [15], in test [16], in test [17] and in test [1] was “inactive” throughout. The compound was classed as inactive in test [6] and in [8].

With `CN1[C@@H]2CC[C@H]1CC(OC(=O)C(CO)c1ccccc1)C2` (some centres undefined), the Potency entry in [16] was “inactive”.

As for `C[C@H]1CC[C@]2(NC1)O[C@H]1C[C@H]3[C@@H]4CC[C@H]5C[C@@H](O)CC[C@]5(C)[C@H]4CC[C@]3(C)[C@H]1[C@@H]2C`, the Potency result in [2], in [3], in test [4], in [5], in [7] and in [19] was “inactive” throughout. Also, the Potency entry in [9], in [10], in test [11], in [20], in test [12] and in test [13] was “inactive” in each case. The Potency result in test [14], in [15], in test [16], in test [17] and in [1] was “inactive” in each case. Besides, the outcome in [6] and in test [8] was inactive.

For the compound `C[C@H]1CC[C@]2(NC1)O[C@H]1C[C@H]3[C@@H]4CC[C@H]5C[C@@H](O[C@@H]6O[C@H](CO)[C@H](O[C@@H]7O[C@H](CO)[C@@H](O)[C@H](O[C@@H]8OC[C@@H](O)[C@H](O)[C@H]8O)[C@H]7O[C@@H]7O[C@H](CO)[C@@H](O)[C@H](O)[C@H]7O)[C@H](O)[C@H]6O)CC[C@]5(C)[C@H]4CC[C@]3(C)[C@H]1[C@@H]2C`, the Potency in test [2] is 1.33 µM (active); in [3] it was 2.11 µM (active); in test [18], 3.35 µM (active); in [20], 1.88 µM (active); in [12], 2.37 µM (active); in test [13], 4.77 µM (active). In addition, the Potency in test [14] is 6.68 µM (active); in test [15], 10.7 µM (active); in test [16], 3.35 µM (active); in test [17], 5.96 µM (active). Also, the Potency result in test [4], in test [5], in [7], in test [19], in test [9] and in test [10] was “inactive” throughout. Besides, the Potency result in test [11] and in [1] was “inactive” in each case. Besides, the compound was classed as inactive in [6] and in test [8].

For `CN1[C@@H]2CC[C@H]1CC(OC1c3ccccc3CCc3ccccc31)C2` (some centres undefined), the Potency entry in [2], in test [3], in [18], in [4], in test [5] and in test [7] was “inactive” in each case. In addition, the Potency result in [19], in test [9], in test [10], in test [11], in test [13] and in test [14] was “inactive” throughout. The Potency entry in [15], in test [16], in test [17] and in test [1] was “inactive” throughout. Moreover, the call in test [6] and in test [8] was inactive. Also, the results for the Potency in test [20] and in test [12] were 7.17 µM (active) and 11.4 µM (active), respectively.
